Assay results: PubChem BioAssay (NCATS)
Where “and” joins values, the source holds several entries; their conditions need not be identical. Equal entries are not always repeated. Results filed as inconclusive are left out. Entries that show only a call come without a potency. A structure can be active in one record and inactive in another. Calls of active or inactive are those of the source. Unless noted, calls follow the shape of the dose curve; as a rule, active = well fitted curve in the direction sought with a large enough effect; inconclusive = small, poorly fitted or top-dose-only effect, or another doubt; inactive = no such curve, though single readings can be large; an effect the other way counts as inactive or inconclusive.

Legend:
[1] = Cellular Toxicity (caspase-3) HepG2 (AID 654);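 also: cells exposed to compound for 16 hours before reading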
Summary of the method: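 Luminescent Caspase-Glo 3/7 readout after 16 hr compound exposure of human hepatocellular carcinoma HepG2 cells at 37 °C; qHTS concentration-response, normalized DMSO = 0%, 100 uM tamoxifen = 100%; AC50 by standard Hill equation.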

[2] = Cellular Toxicity (caspase-3) Renal Proximal Tubule (AID 667); details: renal proximal tubule cells; at 91.7 µM (top of the series), primary cells freshly taken from rat, solvent-only wells 0%, staurosporine 100% unless noted;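 also: cells exposed to compound for 16 hours at 37 °C before detection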
Summary of the method: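 Caspase-Glo 3/7 read-out, rat primary kidney proximal tubule cells. Compound exposure 16 h, 37 °C; detection after 1 h at RT. Activity scaled to DMSO and 10 uM staurosporine.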

[3] = biological target: Vitamin D3 receptor (Homo sapiens) (UniProt P11473); assay: qHTS assay for small molecule antagonists of vitamin D receptor signaling (AID 588541; calls by dose curve;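 also: receptor activated by calcitriol during compound treatment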)
Vitamin D3 receptor (Homo sapiens), sequence (P11473 whole entry, looked up): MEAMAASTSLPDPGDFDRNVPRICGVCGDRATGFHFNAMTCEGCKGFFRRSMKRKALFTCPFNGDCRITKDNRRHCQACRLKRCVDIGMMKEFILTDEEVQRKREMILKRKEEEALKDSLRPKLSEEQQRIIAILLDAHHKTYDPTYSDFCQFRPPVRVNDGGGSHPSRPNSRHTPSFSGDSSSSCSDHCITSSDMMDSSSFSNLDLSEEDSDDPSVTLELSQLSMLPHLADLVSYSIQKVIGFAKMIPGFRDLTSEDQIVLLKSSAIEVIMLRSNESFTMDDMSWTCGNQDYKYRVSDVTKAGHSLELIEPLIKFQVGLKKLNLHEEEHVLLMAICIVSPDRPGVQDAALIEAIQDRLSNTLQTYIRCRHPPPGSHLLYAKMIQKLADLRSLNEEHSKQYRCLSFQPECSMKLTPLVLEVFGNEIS
Summary of the method: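 Antagonist-mode beta-lactamase reporter assay: HEK293T VDR-UAS-bla cells were exposed to titrated compound alongside 1-alpha,25-dihydroxyvitamin D3 at 3 nM final for 16 h. Values were normalized to the 50 nM agonist control and DMSO basal, with IC50 and efficacy from Hill equation fits.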

[4] = biological target: Vitamin D3 receptor (Homo sapiens) (UniProt P11473); assay: qHTS assay for small molecule agonists of vitamin D receptor signaling (AID 588543; calls by dose curve)
Summary of the method: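 Measured: β-lactamase reporter activity (CCF4, 405 nm excitation, 460/530 nm emission) in HEK293T VDR-UAS-bla cells after 16 h compound exposure at 37 °C. Normalization against 50 nM 1α,25-dihydroxyvitamin D3 and DMSO; Hill-fit EC50.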

[5] = qHTS assay for small molecule activators of the nuclear factor-kappa B (NF-kB) signaling pathway (AID 651749; active = well fitted activation curve with a large enough effect in the signal ratio; the % refers to the signal ratio); details: NF-kB-bla ME-180 cells, beta-lactamase FRET ratio, 16 h; activation: stronger effect = higher value
Summary of the method: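 FRET-based beta-lactamase detection in ME-180 cells reports NF-kB response-element-driven transcription following overnight (16 hr) compound treatment.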

[6] = Cell Viability - LYMP2-021 (AID 974);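 also: compound exposure lasts 24 hours at 37 °C; nearly all actives have a fitted effect of over 55% in size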
Summary of the method: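 ATP luminescence (CellTiter-Glo, 30 min RT) after 24 h compound exposure at 37 C; 2500 human lymphoblastoid cells/well, 5 h settle beforehand. Cytotoxicity = concentration-dependent ATP drop, AC50 by Hill fit.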

[7] = biological target: Glucocorticoid receptor (Homo sapiens) (UniProt P04150); assay: qHTS assay for small molecule antagonists of glucocorticoid receptor signaling (AID 588533; active = well fitted inhibition curve with a large enough effect in the signal ratio, with a control signal flat, not every such curve was filed as active; the % refers to the signal ratio;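 also: cells stimulated with 2 nM dexamethasone as agonist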; also: potency is read from the fitted curve at half-maximal effect)
Glucocorticoid receptor (Homo sapiens), sequence (P04150 whole entry, looked up): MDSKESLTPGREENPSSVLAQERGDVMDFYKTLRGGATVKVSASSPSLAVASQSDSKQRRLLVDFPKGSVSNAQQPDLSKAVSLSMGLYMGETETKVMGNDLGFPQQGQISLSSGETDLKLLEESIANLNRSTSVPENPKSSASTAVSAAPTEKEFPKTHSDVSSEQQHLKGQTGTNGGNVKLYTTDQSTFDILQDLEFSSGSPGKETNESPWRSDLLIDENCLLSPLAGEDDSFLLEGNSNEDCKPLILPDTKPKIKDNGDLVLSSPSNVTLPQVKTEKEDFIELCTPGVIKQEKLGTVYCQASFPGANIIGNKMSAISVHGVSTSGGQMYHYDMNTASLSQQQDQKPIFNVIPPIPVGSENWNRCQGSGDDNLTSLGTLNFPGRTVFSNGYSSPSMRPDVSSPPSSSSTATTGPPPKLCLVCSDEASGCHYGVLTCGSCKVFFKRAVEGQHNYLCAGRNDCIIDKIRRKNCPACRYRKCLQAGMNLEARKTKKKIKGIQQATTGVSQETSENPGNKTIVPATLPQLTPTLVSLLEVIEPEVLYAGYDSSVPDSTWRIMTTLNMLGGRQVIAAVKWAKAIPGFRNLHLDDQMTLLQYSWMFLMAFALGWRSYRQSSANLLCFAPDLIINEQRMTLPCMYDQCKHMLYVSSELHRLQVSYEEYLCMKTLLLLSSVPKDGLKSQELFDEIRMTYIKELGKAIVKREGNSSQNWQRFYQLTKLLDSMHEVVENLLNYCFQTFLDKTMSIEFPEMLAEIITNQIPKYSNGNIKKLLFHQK
Summary of the method: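 Antagonist-mode qHTS: compound titrations added to GRE-bla HeLa cells, then dexamethasone 2 nM final; 18 h, 37 C. CCF4 FRET fluorescence normalized to dexamethasone and DMSO; IC50 from Hill fit.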

[8] = biological target: Peroxisome proliferator-activated receptor gamma (Homo sapiens) (UniProt P37231); assay: qHTS assay for small molecule antagonists of peroxisome proliferator-activated receptor gamma signaling (AID 588537; active = well fitted inhibition curve with a large enough effect in the signal ratio, with a control signal flat, not every such curve was filed as active; the % refers to the signal ratio;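 also: reporter cells co-stimulated with 50 nM rosiglitazone agonist during compound treatment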)
Peroxisome proliferator-activated receptor gamma (Homo sapiens), sequence (P37231 whole entry, looked up): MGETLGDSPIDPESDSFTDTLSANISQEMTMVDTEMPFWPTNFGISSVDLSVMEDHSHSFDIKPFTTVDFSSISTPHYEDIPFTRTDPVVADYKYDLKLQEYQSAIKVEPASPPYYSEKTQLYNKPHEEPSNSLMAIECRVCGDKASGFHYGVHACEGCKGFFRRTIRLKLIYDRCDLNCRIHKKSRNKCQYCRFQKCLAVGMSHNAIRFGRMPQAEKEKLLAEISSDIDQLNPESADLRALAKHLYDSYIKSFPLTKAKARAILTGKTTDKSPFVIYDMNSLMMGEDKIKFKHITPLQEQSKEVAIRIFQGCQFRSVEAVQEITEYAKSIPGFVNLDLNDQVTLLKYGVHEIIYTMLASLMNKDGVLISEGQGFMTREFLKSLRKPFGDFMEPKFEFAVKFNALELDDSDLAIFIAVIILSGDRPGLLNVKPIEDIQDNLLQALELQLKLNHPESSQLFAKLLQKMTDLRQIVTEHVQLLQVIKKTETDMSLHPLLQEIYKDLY
Summary of the method: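 Cell-based beta-lactamase assay; GW9662 served as the antagonist control. Stimulation used rosiglitazone, final 50 nM, 16 h, 37 C.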

[9] = qHTS assay for small molecule agonists of the antioxidant response element (ARE) signaling pathway (AID 651741; active = well fitted activation curve with a large enough effect in the signal ratio; the % refers to the signal ratio; also: potency is read from the fitted curve at half-maximal effect)
Summary of the method: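 Agonist activity is measured as ARE-driven beta-lactamase expression in a stable HepG2 reporter line, using 16 h compound treatment at 37 C and a FRET substrate fluorescence readout after 2 h.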

[10] = qHTS for differential inhibitors of proliferation of Plasmodium falciparum line 7G8 (AID 1815);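 also: potency is read from the fitted curve at half-maximal effect; parasite growth measured after three days of incubation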
[11] = qHTS for differential inhibitors of proliferation of Plasmodium falciparum line 3D7 (AID 1876); also: potency is read from the fitted curve at half-maximal effect
[12] = qHTS for differential inhibitors of proliferation of Plasmodium falciparum line D10 (AID 1877);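 also: potency is read from the fitted curve at half-maximal effect; parasites grown with compound for 72 h before DNA staining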
[13] = qHTS for differential inhibitors of proliferation of Plasmodium falciparum line W2 (AID 1883); details: Potency: Plasmodium falciparum W2 proliferation inhibition;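 also: potency is read from the fitted curve at half-maximal effect; parasites grown with compound for 72 h before lysis and staining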
[14] = qHTS for differential inhibitors of proliferation of Plasmodium falciparum line HB3 (AID 1886); details: Potency: Plasmodium falciparum HB3 proliferation inhibition;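 also: potency is read from the fitted curve at half-maximal effect; parasites grown with compound for 72 h before SYBR Green readout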
[15] = Cellular Toxicity (caspase-3) NIH 3T3 (AID 666)
Summary of the method: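 NIH 3T3, 1000 cells/well, 5 hr settle then 16 hr compound at 37°C; Caspase-Glo 3/7, 20 min RT, luminescence. DMSO = basal, 100 uM tamoxifen = 100%. Hill-equation AC50, qHTS.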

[16] = biological target: Estrogen receptor (Homo sapiens) (UniProt P03372); assay: qHTS assay for small molecule antagonists of estrogen receptor alpha signaling (AID 588513; active = well fitted curve in the direction sought with a large enough effect in the signal ratio, with a control signal flat, not every such curve was filed as active; the % refers to the signal ratio)
Estrogen receptor (Homo sapiens), sequence (P03372 whole entry, looked up): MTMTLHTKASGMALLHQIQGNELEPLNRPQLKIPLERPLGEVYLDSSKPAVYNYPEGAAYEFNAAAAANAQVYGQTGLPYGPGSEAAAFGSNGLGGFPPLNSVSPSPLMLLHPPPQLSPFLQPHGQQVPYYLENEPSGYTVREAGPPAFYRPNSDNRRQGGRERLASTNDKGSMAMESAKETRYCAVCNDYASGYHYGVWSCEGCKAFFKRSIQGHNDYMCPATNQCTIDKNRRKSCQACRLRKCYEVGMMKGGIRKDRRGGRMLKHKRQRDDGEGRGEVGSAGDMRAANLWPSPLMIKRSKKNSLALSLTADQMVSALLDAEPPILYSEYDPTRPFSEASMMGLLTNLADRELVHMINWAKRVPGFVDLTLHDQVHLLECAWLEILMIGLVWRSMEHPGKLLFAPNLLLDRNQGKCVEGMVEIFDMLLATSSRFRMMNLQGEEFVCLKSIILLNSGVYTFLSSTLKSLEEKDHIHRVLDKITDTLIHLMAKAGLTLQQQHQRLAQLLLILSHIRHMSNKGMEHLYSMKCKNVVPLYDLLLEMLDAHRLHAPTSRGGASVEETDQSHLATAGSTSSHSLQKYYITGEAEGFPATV
Summary of the method: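 Antagonist-mode qHTS in ER-alpha-UAS-bla HEK 293 cells: compound titration, 0.5nM estradiol for 18 h, CCF4 fluorescence, Hill-derived IC50.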

[17] = biological target: Estrogen receptor (Homo sapiens) (UniProt P03372); assay: qHTS assay for small molecule agonists of estrogen receptor alpha signaling (AID 588514; calls by dose curve; also: nearly all actives have a fitted effect of over 70% in size)
Summary of the method: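 Read-out: CCF4 fluorescence from a beta-lactamase reporter in ER-alpha-UAS-bla HEK 293 cells after 18 hrs of compound exposure at 37 C. Normalized to 20 nM 17-beta-estradiol (100%) and DMSO (0%).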

[18] = biological target: Bile acid receptor (Homo sapiens) (UniProt Q96RI1); assay: qHTS assay for small molecule antagonists of farnesoid X receptor signaling (AID 588526; calls by dose curve)
Bile acid receptor (Homo sapiens), sequence (Q96RI1 whole entry, looked up): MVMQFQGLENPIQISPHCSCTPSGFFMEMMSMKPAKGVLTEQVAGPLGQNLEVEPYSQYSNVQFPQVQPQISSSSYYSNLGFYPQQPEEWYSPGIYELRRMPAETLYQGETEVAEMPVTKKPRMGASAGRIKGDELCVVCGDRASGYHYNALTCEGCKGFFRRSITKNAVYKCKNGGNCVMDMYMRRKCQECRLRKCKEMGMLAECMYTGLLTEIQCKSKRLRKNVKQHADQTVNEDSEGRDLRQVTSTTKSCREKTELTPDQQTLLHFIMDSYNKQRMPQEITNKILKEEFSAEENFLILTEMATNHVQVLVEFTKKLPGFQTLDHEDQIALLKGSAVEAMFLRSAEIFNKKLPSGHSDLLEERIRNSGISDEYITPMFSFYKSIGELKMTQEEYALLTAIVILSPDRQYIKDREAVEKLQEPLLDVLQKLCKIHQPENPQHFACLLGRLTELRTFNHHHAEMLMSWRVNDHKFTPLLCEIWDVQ
Summary of the method: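 Beta-lactamase reporter antagonist mode: HEK293T FXR-UAS-bla cells, titrated compound, CDCA stimulation, 16 h 37 C, CCF4 dye 2 h RT. Data normalized to CDCA 50 uM and DMSO; Hill-fit IC50.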

[19] = biological target: M-phase phosphoprotein 8 (Homo sapiens) (UniProt Q99549); assay: qHTS Validation Assay for Inhibitors for MPP8 Chromodomain Interactions with Methylated Histone Tails (AID 488949); also: nearly all actives have a fitted effect of over 55% in size; also: potency is read from the fitted curve at half-maximal effect
M-phase phosphoprotein 8 (Homo sapiens), sequence (Q99549 whole entry, looked up): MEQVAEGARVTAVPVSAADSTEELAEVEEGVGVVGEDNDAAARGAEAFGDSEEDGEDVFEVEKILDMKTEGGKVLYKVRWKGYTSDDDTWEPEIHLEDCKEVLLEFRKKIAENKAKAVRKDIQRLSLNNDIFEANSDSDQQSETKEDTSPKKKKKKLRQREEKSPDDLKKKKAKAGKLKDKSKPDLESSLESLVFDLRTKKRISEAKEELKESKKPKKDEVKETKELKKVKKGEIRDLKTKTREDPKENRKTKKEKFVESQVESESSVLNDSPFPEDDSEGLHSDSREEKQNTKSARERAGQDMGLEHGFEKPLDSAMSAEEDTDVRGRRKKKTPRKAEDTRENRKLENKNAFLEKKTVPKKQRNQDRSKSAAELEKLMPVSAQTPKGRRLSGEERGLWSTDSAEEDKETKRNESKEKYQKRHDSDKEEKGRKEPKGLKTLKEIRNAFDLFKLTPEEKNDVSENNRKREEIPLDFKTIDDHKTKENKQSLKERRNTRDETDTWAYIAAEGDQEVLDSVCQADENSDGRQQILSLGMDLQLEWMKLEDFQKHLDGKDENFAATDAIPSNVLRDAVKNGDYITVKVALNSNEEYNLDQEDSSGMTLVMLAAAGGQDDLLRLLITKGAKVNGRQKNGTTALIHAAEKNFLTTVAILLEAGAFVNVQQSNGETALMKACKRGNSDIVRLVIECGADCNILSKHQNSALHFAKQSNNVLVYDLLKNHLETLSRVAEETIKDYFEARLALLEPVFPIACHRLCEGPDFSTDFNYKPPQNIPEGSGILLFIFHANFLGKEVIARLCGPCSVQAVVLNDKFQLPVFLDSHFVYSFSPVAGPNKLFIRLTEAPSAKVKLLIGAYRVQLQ
Summary of the method: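 Chemiluminescent proximity assay: histidine-tag capture via nickel acceptor beads, biotin peptide via streptavidin donor beads. Protein and peptide each at 50 nM, pH 7.4, with 30 min incubations at room temperature for complex formation, compound exposure and bead binding.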

[20] = Validation screen for inhibitors of Lassa infection (AID 463096; calls by dose curve)

For `COC1=CC(=O)OC(CCc2ccccc2)C1` (stereo not drawn), the outcome [1] was “inactive”, the caspase-3 activation [2] was 1.48% (inactive) and the outcome [3] was “inactive”. For the same molecule, the outcome [4] was “inactive” and the activation [5] was -1.07% (inactive).

With `COC1=CC(=O)O[C@@H](/C=C/c2ccc3c(c2)OCO3)C1` the outcome [1] was “inactive”, the caspase-3 activation [2] was -22.8% (inactive) and the Potency [6] was “inactive”. For the same molecule, the Potency [7] was “inactive”, the Potency [8] was “inactive” and the outcome [3] was “inactive”. The outcome [4] was “inactive” and the Potency [9] was 6.68 µM (active).

For `C[C@]12C=CC(=O)C=C1CCC1C2=CC[C@]2(C)[C@@H](C(=O)CN3CCN(c4cc(N5CCCC5)nc(N5CCCC5)n4)CC3)CC[C@@H]12` (stereo partly drawn), the Potency [10] was 1.12 µM (active), the Potency [11] was 0.794 µM (active) and the Potency [12] was 1.58 µM (active). For the same molecule, the Potency [13] was 0.794 µM (active) and the Potency [14] was 1.41 µM (active).

With `Clc1ccc2ccccc2c1` the outcome [15] was “inactive”, the Potency [16] was “inactive” and the Potency [17] was “inactive”. The outcome [18] was “inactive”, the Potency [7] was “inactive” and the Potency [8] was “inactive”. For the same molecule, the outcome [3] was “inactive”, the outcome [4] was “inactive” and the Potency [9] was “inactive”.

With `COc1cc(OC)c(/C=C2/C(=O)Nc3ccccc32)c(OC)c1` the Potency [13] was 12.6 µM (active), the Potency [14] was 11.2 µM (active) and the Potency [19] was 12.6 µM (active) and inactive.

With `CC(=O)O[C@H]1C[C@@H]2CCC3C(CC[C@@]4(C)[C@H]3C[C@H]([N+]3(C)CCCCC3)[C@@H]4OC(C)=O)[C@@]2(C)C[C@@H]1[N+]1(C)CCCCC1` (stereo partly drawn) the Potency [11] was 11.2 µM (active) and the Potency [20] was “inactive”.

In the case of `C[C@]12CC[C@H]3[C@@H](CCC4=CC(=O)CC[C@@]43C)[C@@H]1CC[C@@H]2O`, the outcome [1] was “inactive”, the outcome [15] was “inactive” and the Potency [7] was 7.08 µM (active). For the same molecule, the Potency [8] was “inactive” and the outcome [4] was “inactive”.

In the case of `CN1C[C@H](C(=O)N[C@]2(C)O[C@@]3(O)C4CCCN4C(=O)[C@H](Cc4ccccc4)N3C2=O)C[C@@H]2c3cccc4[nH]cc(c34)C[C@H]21` (stereo partly drawn), the Potency [10] was 0.224 µM (active), the Potency [11] was 2 µM (active) and the Potency [12] was 4.47 µM (active). For the same molecule, the Potency [13] was 1.41 µM (active), the Potency [14] was 0.891 µM (active) and the Potency [20] was “inactive”.

In the case of `S=C(S)N1CCCC1`, the Potency [10] was 2.82 µM (active), the Potency [11] was 3.16 µM (active) and the Potency [13] was 11.2 µM (active). For the same molecule, the Potency [14] was 2.51 µM (active) and the Potency [19] was “inactive”.

For `c1ccc(-c2ccccc2)cc1`, the outcome [15] was “inactive”, the caspase-3 activation [2] was -8.06% (inactive) and the Potency [6] was “inactive”. For the same molecule, the Potency [16] was “inactive”, the Potency [17] was “inactive” and the outcome [18] was “inactive”. For the same molecule, the Potency [7] was “inactive”, the Potency [8] was “inactive” and the Potency [9] was “inactive and 54.5 µM (active)”. For the same molecule, the activation [5] was 0.41% (inactive) and 0.224% (inactive).

In the case of `ClCBr`, the outcome [1] was “inactive”, the outcome [15] was “inactive” and the caspase-3 activation [2] was -5.04% (inactive). For the same molecule, the Potency [16] was “inactive”, the Potency [17] was “inactive” and the outcome [18] was “inactive”. The Potency [7] was “inactive”, the Potency [8] was “inactive” and the outcome [3] was “inactive”. The outcome [4] was “inactive”.

In the case of `Brc1ccccc1`, the outcome [15] was “inactive”, the caspase-3 activation [2] was -10.7% (inactive) and the Potency [6] was “inactive”. For the same molecule, the Potency [16] was “inactive”, the Potency [17] was “inactive” and the Potency [7] was “inactive”. For the same molecule, the Potency [8] was “inactive”, the outcome [3] was “inactive” and the outcome [4] was “inactive”. The activation [5] was 1.07% (inactive) and -1.27% (inactive).
